An excerpt weighted towards active compounds, which were near 2.3% of everything screened.
CHRM1 agonist: human M1 muscarinic receptor agonism | CHO-K1 hM1, Fluo-8 calcium fluorescence, agonist mode; 0% DMSO, 100% acetylcholine EC100 | activation, % at 3 µM | 0.33% of 360,000 active | P11229;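 active = activation above the run's mean compound activation plus 3 SD, cut at about 16% in these data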;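 note: peak over basal fluorescence ratio within a 140 s kinetic read after compound addition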
Target sequence (P11229 whole entry, looked up): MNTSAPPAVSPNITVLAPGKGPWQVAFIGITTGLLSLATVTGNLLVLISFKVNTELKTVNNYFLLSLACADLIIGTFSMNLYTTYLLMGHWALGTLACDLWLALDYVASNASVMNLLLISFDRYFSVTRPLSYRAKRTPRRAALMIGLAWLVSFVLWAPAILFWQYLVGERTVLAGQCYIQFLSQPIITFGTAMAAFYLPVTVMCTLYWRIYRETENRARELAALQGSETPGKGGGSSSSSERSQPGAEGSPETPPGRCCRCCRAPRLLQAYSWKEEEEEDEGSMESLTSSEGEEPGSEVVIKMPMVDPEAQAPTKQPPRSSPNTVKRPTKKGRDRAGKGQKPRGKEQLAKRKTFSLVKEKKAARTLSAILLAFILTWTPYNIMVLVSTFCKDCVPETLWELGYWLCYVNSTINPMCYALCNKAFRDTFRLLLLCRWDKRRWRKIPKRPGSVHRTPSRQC
M1 ag parental: counter-screen for M1 agonists: effect in parental CHO-K1 cells; Fluo-8 calcium fluorescence; scaled to maximal ATP response, vehicle zero; activation, % at 3 µM; 0.48% of 360,000 active; in the data active = activation above about 15%;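 note: untransfected CHO-K1 host cells lacking M1 receptor as counterscreen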
CHO-K1 Ca PAM: M1 PAM counterscreen hit in parental CHO-K1 cells; activation, % at 3 µM; 0.02% of 360,000 active; ATP EC20, Fluo-8 calcium fluorescence; 0% at ATP EC20, 100% at ATP max; AID 602247;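 active = activation above the run cutoff, the mean activation of all test compounds plus 3 SD, cut at about 40% in these data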;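 note: peak over basal fluorescence ratio in a 140 s read after ATP addition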
CHO-K1 Ca antag: counter-screen for M1 antagonists: effect in parental CHO-K1 cells | ATP-induced calcium, Fluo-8 fluorescence | inhibition, % at 3 µM | 0.6% of 360,000 active | AID 602250;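 active = inhibition above a per-plate cutoff, the plate's mean sample inhibition plus 3 SD, cut at about 24% in these data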
M1 PAM: positive allosteric modulators of human M1 muscarinic receptor | P11229 | CHO-K1 hM1, Fluo-8 calcium fluorescence, ACh EC20; 0% = ACh EC20, 100% = maximal ACh | activation, % at 3 µM | 0.088% of 360,000 active | AID 588819; in the data active = activation above about 19%, passing the limit was not always enough
CHRM1 antagonist: blocks human M1 muscarinic receptor | P11229 | CHO-K1 hM1, Fluo-8 calcium fluorescence, ACh EC80 antagonist | inhibition, % at 3 µM | 1.3% of 360,000 active | AID 588852;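 active = percent inhibition above its own plate's cutoff, namely the mean of that plate's compound wells plus 3 SD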;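 note: peak over basal fluorescence ratio during 140 s after agonist addition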
A number is an active result.

`CCC1NC(=O)c2ccccc2N1c1cccc(Cl)c1` (stereo unspecified) gave CHRM1 agonist inactive, M1 ag parental inactive, CHO-K1 Ca PAM inactive, CHO-K1 Ca antag inactive, M1 PAM inactive and CHRM1 antagonist inactive.
`CCN(CC)c1ccc(C(=O)O)cc1` gave CHRM1 agonist inactive, M1 ag parental inactive, CHO-K1 Ca PAM inactive, CHO-K1 Ca antag 25, M1 PAM inactive and CHRM1 antagonist inactive.
Screening CCN(CC)S(=O)(=O)c1cccc(C(=O)N/N=C/c2ccc(OC)c(O)c2)c1 returned CHRM1 agonist inactive, M1 ag parental inactive, CHO-K1 Ca PAM inactive, CHO-K1 Ca antag 27, M1 PAM inactive and CHRM1 antagonist inactive.
`O=C(c1cccc(OC2CCN(Cc3cc(F)cc(F)c3)CC2)c1)N1CCCC1` gave CHRM1 agonist inactive, M1 ag parental inactive, CHO-K1 Ca PAM inactive, CHO-K1 Ca antag inactive, M1 PAM inactive and CHRM1 antagonist inactive.
Screening CCN(CC)c1ccc(NC(=O)COC(=O)C2CCN(c3ccc(C(F)(F)F)cn3)CC2)cc1 returned CHRM1 agonist inactive, M1 ag parental inactive, CHO-K1 Ca PAM inactive, CHO-K1 Ca antag inactive, M1 PAM inactive and CHRM1 antagonist inactive.
Screening Cc1cccc(C)c1OCC(O)Cn1ccnc1C (stereo unspecified) returned CHRM1 agonist inactive, M1 ag parental inactive, CHO-K1 Ca PAM inactive, CHO-K1 Ca antag 26, M1 PAM inactive and CHRM1 antagonist inactive.
`Cc1cccc(CCN(CC(=O)NCc2ccc(F)cc2)C(=O)c2csnn2)c1` gave CHRM1 agonist inactive, M1 ag parental inactive, CHO-K1 Ca PAM inactive, CHO-K1 Ca antag inactive, M1 PAM inactive and CHRM1 antagonist inactive.
For O=C(Nc1ccccc1)Nc1ccc(Cl)c([N+](=O)[O-])c1 the results were CHRM1 agonist inactive, M1 ag parental 16.7, CHO-K1 Ca PAM inactive, CHO-K1 Ca antag inactive, M1 PAM inactive and CHRM1 antagonist inactive.
`COc1ccc(N2CCN(C(=O)CSc3nnc4n3C(C)(C)Cc3ccccc3-4)CC2)cc1` gave CHRM1 agonist inactive, M1 ag parental inactive, CHO-K1 Ca PAM inactive, CHO-K1 Ca antag inactive, M1 PAM inactive and CHRM1 antagonist inactive.
For NC(=O)C1=C(c2ccccc2)c2ccccc2C1=O the results were CHRM1 agonist inactive, M1 ag parental inactive, CHO-K1 Ca PAM inactive, CHO-K1 Ca antag 28, M1 PAM inactive and CHRM1 antagonist inactive.
For CC(C)(C)c1ccc(OCCCNC2CCCC2)cc1 the results were CHRM1 agonist inactive, M1 ag parental inactive, CHO-K1 Ca PAM inactive, CHO-K1 Ca antag inactive, M1 PAM inactive and CHRM1 antagonist 21.7.
Screening CC[C@@H](NC(=O)[C@H](Cc1ccccc1)NC(=O)CC[C@H]1O[C@@H](n2ccc(=O)[nH]c2=O)[C@H](O)[C@@H]1O)c1ccccc1 returned CHRM1 agonist inactive, M1 ag parental inactive, CHO-K1 Ca PAM inactive, CHO-K1 Ca antag inactive, M1 PAM inactive and CHRM1 antagonist inactive.
COc1ccc(C(=O)NC(CCSC)C(=O)N2CCCCCC2)cc1 (stereo unspecified) was read as CHRM1 agonist inactive, M1 ag parental inactive, CHO-K1 Ca PAM inactive, CHO-K1 Ca antag inactive, M1 PAM inactive and CHRM1 antagonist inactive.
Screening COc1ccc2oc(=O)c(C(=O)C[n+]3cccc(C)c3)cc2c1 returned CHRM1 agonist inactive, M1 ag parental inactive, CHO-K1 Ca PAM inactive, CHO-K1 Ca antag inactive, M1 PAM inactive and CHRM1 antagonist 31.8.
For COc1ccc(CCNC(=O)Cn2cnc3sc(C)c(-c4ccc(F)cc4)c3c2=O)cc1OC the results were CHRM1 agonist 18, M1 ag parental inactive, CHO-K1 Ca PAM inactive, CHO-K1 Ca antag inactive, M1 PAM inactive and CHRM1 antagonist inactive.
For COc1ccc(N2CCN(C(=S)Nc3ccccc3)CC2)cc1 the results were CHRM1 agonist inactive, M1 ag parental inactive, CHO-K1 Ca PAM inactive, CHO-K1 Ca antag inactive, M1 PAM inactive and CHRM1 antagonist inactive.
`COC(=O)N1CCCCC1c1cc(C(=O)Nc2ccccc2Cl)no1` (stereo unspecified) gave CHRM1 agonist inactive, M1 ag parental inactive, CHO-K1 Ca PAM inactive, CHO-K1 Ca antag inactive, M1 PAM 27.6 and CHRM1 antagonist inactive.

Bioassay records as filed in PubChem.
